# The supplement of paper PMC7858590
# Tested on: human monocyte-derived macrophages (polarized)
# Assay: cell shape (eccentricity) Z-score vs DMSO control; higher = more elongated, M2-like morphology
# Details: 5 µM; 24 h; macrophage state: M1-polarized (IFNg + TNFa), cytokines present during treatment
# Experimental: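 Primary-screen hits were rescreened on polarized hMDMs with the differentiating cytokines (IL-4 + IL-13 or IFNg + TNFa) kept in the medium during treatment with compound at 5 uM for 24 h. The eccentricity Z-score vs DMSO wells is averaged over experiments.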
row,Structure (SMILES),cell shape (Z-score)
1,O=c1cc(-c2cccc3c2Sc2ccccc2S3)oc(N2CCOCC2)c1,-7.49
2,C[C@H](CO)N1C[C@H](C)[C@H](CN(C)C(=O)Nc2cc(F)ccc2F)Oc2cc(C#CC3CCCC3)ccc2S1(=O)=O,-2.86
3,Cc1ccc2c(=O)c3ccccc3n(CCCN)c2c1C,-0.216
4,COc1cc(C(=O)N2CCC(N3CCN(C)CC3)CC2)ccc1Nc1ncc2c(n1)N(C)c1ccccc1C(=O)N2C,-5.99
5,COc1cc2c(cc1-c1c(C)noc1C)ncc1[nH]c(=O)n([C@H](C)c3ccccn3)c12,-12.4
6,CNC(=O)c1cc(Oc2ccc(NC(=O)Nc3ccc(Cl)c(C(F)(F)F)c3)cc2)ccn1,14
7,C[C@]1(CO)CN(c2cc(C(=O)Nc3ccc4c(c3)-c3c(c(C(N)=O)nn3-c3ccc(F)cc3)CC4)c(Cl)cn2)C[C@@]1(C)CO,-7.03
8,NC(=O)C1CCCc2c1[nH]c1ccc(Cl)cc21 (stereo not given),-2.04
9,C#Cc1cccc(Nc2ncnc3cc(OCCOC)c(OCCOC)cc23)c1,11.8
10,Cc1ccc(C(=O)Nc2ccc(S(=O)(=O)O)c3cc(S(=O)(=O)O)cc(S(=O)(=O)O)c23)cc1NC(=O)c1cccc(NC(=O)Nc2cccc(C(=O)Nc3cc(C(=O)Nc4ccc(S(=O)(=O)O)c5cc(S(=O)(=O)O)cc(S(=O)(=O)O)c45)ccc3C)c2)c1,6.07
11,N#Cc1ccc(COC[C@H]2O[C@@H](n3c(NCc4ccc(Cl)c(Cl)c4)nc4c(N)ncnc43)[C@H](O)[C@@H]2O)cc1,-3.47
12,CCCCCCCCCc1ccc(OCCOCCOCCOCCOCCOCCOCCOCCOCCO)cc1,5.89
13,CC[C@]12CCCN3CCc4c(n(c5ccccc45)[C@@](O)(C(=O)OC)C1)[C@@H]32,-5.43
14,CS(=O)(=O)c1cccc(CNc2nc(Nc3ccc4c(c3)CCC(=O)N4)ncc2C(F)(F)F)c1,-3.99
15,CC(C)CNc1ccnc(NCc2csc(-c3ccccc3)n2)n1,-11.9
16,CN1CCN(c2nc(C3=C(c4c[nH]c5ccccc45)C(=O)NC3=O)c3ccccc3n2)CC1,-0.285
17,CO[C@H]1C[C@H](O[C@@H]2/C(C)=C/C[C@@H]3C[C@@H](C[C@]4(CC[C@H](C)[C@@H](C5CCCCC5)O4)O3)OC(=O)[C@@H]3C=C(C)/C(=N/O)[C@H]4OC/C(=C\C=C\[C@@H]2C)[C@]43O)O[C@@H](C)[C@@H]1O,17.6
18,CC1CC(=O)c2c(ccc3c2C(=O)c2cccc(O)c2C3O)C1 (stereo not given),-2.52
19,CCN(CC)CCOc1ccc2c(c1)C(=O)c1cc(OCCN(CC)CC)ccc1-2,-4.84
20,O=c1cc(-c2ccc(O)cc2)oc2cc(O)cc(O)c12,0.0357
21,CC(C)C[C@@H](C=O)NC(=O)[C@H](CC(C)C)NC(=O)[C@H](CC(C)C)NC(=O)OCc1ccccc1,4.21
22,COc1cc(Nc2ncc(F)c(Nc3ccc4c(n3)NC(=O)C(C)(C)O4)n2)cc(OC)c1OC,-14.9
23,C[C@@H](Oc1cc(-c2cnn(C3CCNCC3)c2)cnc1N)c1c(Cl)ccc(F)c1Cl,7.6
24,C=CCn1c(=O)c2cnc(Nc3ccc(N4CCN(C)CC4)cc3)nc2n1-c1cccc(C(C)(C)O)n1,5.45
25,COC(=O)C(CCCN=C(N)N)NC(=O)CCCc1c(-c2ccccc2)[nH]c2c(F)cc(F)cc12 (stereo not given),0.683

# Same assay, conditions: 5 µM; 24 h; macrophage state: M2-polarized (IL-4 + IL-13), cytokines present during treatment
row,Structure (SMILES),cell shape (Z-score)
1,COc1cc(C=O)cc2c1[nH]c1ccccc12,-3.04
2,O=C1c2c(O)ccc(O)c2C(=O)c2c(NCCNCCO)ccc(NCCNCCO)c21,-1.14
3,CNCCC(Oc1ccc(C(F)(F)F)cc1)c1ccccc1 (stereo not given),7.81
4,CCCc1c(OCC(O)COc2ccc3c(=O)cc(C(=O)O)oc3c2CCC)ccc(C(C)=O)c1O (stereo not given),-2.27
5,COC(=O)C[C@@H]1C(C(=O)O)=CO[C@@H](O[C@@H]2O[C@H](CO)[C@@H](O)[C@H](O)[C@H]2O)/C1=C\COC(=O)/C=C/c1ccccc1,-7.78
6,OC1(c2ccc(Cl)c(C(F)(F)F)c2)CCN(CCCC(c2ccc(F)cc2)c2ccc(F)cc2)CC1 [Penfluridol],-10.9
7,CC1=CC(=O)c2ccccc2C1=O,-2.13
8,C=C(NC(=O)C(=C)NC(=O)c1csc(C2=N[C@@H]3c4csc(n4)[C@H]4NC(=O)c5csc(n5)[C@H]([C@](C)(O)[C@@H](C)O)NC(=O)[C@H]5CSC(=N5)/C(=C/C)NC(=O)[C@H]([C@@H](C)O)NC(=O)c5csc(n5)[C@]3(CC2)NC(=O)[C@H](C)NC(=O)C(=C)NC(=O)[C@H](C)NC(=O)[C@H]([C@@H](C)CC)N[C@@H]2C=Cc3c([C@H](C)O)cc(nc3[C@H]2O)C(=O)O[C@@H]4C)n1)C(N)=O [Thiostrepton.2mM],-5.55
9,CC(Nc1nc(N2CCCC2)nc2ccccc12)c1ccccc1 (stereo not given),-11.8
10,Cc1cc(NS(=O)(=O)c2ccc(N)cc2)no1,-9.54
11,CC1Nc2ccc(Cl)cc2S(=O)(=O)N1 (stereo not given),-1.89
12,O=C1c2ccc(Nc3ccc(F)cc3F)cc2CCc2ccc(OC[C@H](O)CO)cc21,2.03
13,C[C@H]1CN([C@@H](C)CO)C(=O)Cc2cc(NC(=O)CCC(F)(F)F)ccc2O[C@H]1CN(C)S(=O)(=O)c1ccc(Cl)cc1,-11
14,CCCCCCCCc1ccc(CCC(N)(CO)CO)cc1,-15.5
15,C=C1C(=O)OC2CC3(C)CCC=C(CO)C3CC12 (stereo not given),-5.59
